Residue numbers refer to the chain shown, from its start.
Tests used:
Test in all cases: HT-SELEX; high values mean tight binding
Settings in all cases: protein: recombinant; vector His6-GST; dsDNA, one strand shown
SALL4 ZFC4 WT (HT-SELEX) = target: T1, SALL4 ZFC4 WT (HT-SELEX) (Mus musculus, UniProt Q8BX22 870-940)
T1 sequence: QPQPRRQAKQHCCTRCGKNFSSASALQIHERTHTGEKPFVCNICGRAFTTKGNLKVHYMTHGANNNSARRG
Summary of the method: (§1)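 Each canonical k-mer's binding signal is its read fraction expressed as fold change over the initial random library. Reads came from MiSeq sequencing, scanned for 6-mers, after up to 6 triplicate cycles in which purified recombinant mouse SALL4 zinc finger cluster 4 (residues 870–940, 1 µg) bound library DNA (1.5 µg first cycle, 200 ng later) in 100 µl of 10 mM Tris–HCl pH 7.5, 50 mM NaCl, poly(dI-dC), DTT for 10 min at room temperature. Complexes were then Ni2+ bead-captured, washed, PCR-amplified and reselected.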

[1] = target: T2, SALL4 ZFC4 R900W (HT-SELEX) (Mus musculus, UniProt Q8BX22 870-940, R900W)
T2 sequence: T1 sequence with R31W
Summary of the method: as §1

[2] = target: T3, SALL4 ZFC4 G921D (HT-SELEX) (Mus musculus, UniProt Q8BX22 870-940, G921D)
T3 sequence: T1 sequence with G52D
Summary of the method: as §1

| Sequence | binding signal (SALL4 ZFC4 WT (HT-SELEX)) [fold-change vs cycle 0] | binding signal [1] [fold-change vs cycle 0] | binding signal [2] [fold-change vs cycle 0] |
| --- | --- | --- | --- |
| AGATAC | 1.32 ± 0.0304 | 1.44 ± 0.052 | 1.4 ± 0.118 |
| AAAATC | 1.66 ± 0.102 | 1.58 ± 0.0564 | 1.53 ± 0.0679 |
| AAAAGC | 0.816 ± 0.0288 | 0.899 ± 0.0164 | 0.953 ± 0.0234 |
| AAATAT | 5.57 ± 0.542 | 2.36 ± 0.147 | 2.07 ± 0.227 |
| CTTGAC | 0.777 ± 0.0347 | 0.934 ± 0.0128 | 0.981 ± 0.0363 |
| ACTAAG | 1.42 ± 0.0426 | 1.61 ± 0.0315 | 1.45 ± 0.0661 |
| AGGACG | 0.361 ± 0.014 | 0.462 ± 0.00636 | 0.558 ± 0.0296 |
| ACGGTC | 0.362 ± 0.0473 | 0.432 ± 0.0371 | 0.553 ± 0.067 |
| CGGAGA | 0.359 ± 0.025 | 0.45 ± 0.0336 | 0.543 ± 0.0379 |
| CGTCAA | 0.564 ± 0.0126 | 0.667 ± 0.0148 | 0.765 ± 0.0373 |
| GTCGAA | 0.506 ± 0.0326 | 0.599 ± 0.0193 | 0.7 ± 0.0299 |
| AGAAAT | 2.29 ± 0.182 | 2.02 ± 0.161 | 1.78 ± 0.161 |
| CCCACA | 0.389 ± 0.0158 | 0.42 ± 0.0162 | 0.523 ± 0.0663 |
| CGTCAC | 0.375 ± 0.0256 | 0.436 ± 0.013 | 0.545 ± 0.0521 |
| TATTCA | 2.4 ± 0.138 | 2.03 ± 0.0979 | 1.83 ± 0.191 |
| AAGCCT | 0.633 ± 0.0294 | 0.72 ± 0.0269 | 0.848 ± 0.0353 |
| TCTAGA | 1.32 ± 0.134 | 1.49 ± 0.119 | 1.41 ± 0.147 |
| TACTCA | 1.43 ± 0.0381 | 1.5 ± 0.0664 | 1.42 ± 0.0998 |
| CTAAGA | 1.36 ± 0.0387 | 1.51 ± 0.0736 | 1.42 ± 0.0981 |
| AGCGAT | 0.553 ± 0.0342 | 0.644 ± 0.0243 | 0.766 ± 0.0387 |
| AATTGG | 1.07 ± 0.0351 | 1.15 ± 0.0596 | 1.19 ± 0.036 |
| ACTACA | 1.29 ± 0.0616 | 1.42 ± 0.0632 | 1.34 ± 0.0704 |
| AATTAG | 1.92 ± 0.0642 | 1.97 ± 0.0604 | 1.75 ± 0.104 |
| TCTGAA | 1.3 ± 0.0929 | 1.43 ± 0.078 | 1.37 ± 0.111 |
| AACATC | 1.26 ± 0.068 | 1.37 ± 0.098 | 1.34 ± 0.101 |
| CTCATA | 1.52 ± 0.0984 | 1.48 ± 0.0543 | 1.41 ± 0.106 |
| ACCTCT | 0.859 ± 0.0231 | 0.978 ± 0.0308 | 1.02 ± 0.0211 |
| CACACC | 0.375 ± 0.0351 | 0.468 ± 0.0362 | 0.561 ± 0.0498 |
| ATGTCC | 0.723 ± 0.0385 | 0.831 ± 0.0392 | 0.904 ± 0.0203 |
| GCAACA | 0.54 ± 0.0464 | 0.629 ± 0.0238 | 0.72 ± 0.0281 |
